In the library only some 1.5% were active in any assay of this set; here they are far more common.
INS promoter inh: inhibitors of insulin promoter-driven GFP, primary screen, imaging, TRM-6 cells (human fetal islet line), eGFP reporter, cell count; reporter expression induced with tamoxifen; inhibition, % at 2 µM; 130,000 compounds, 0.9% hits;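 active = inhibition above the mean plus 3 SD, with well images judged a real hit on visual review, cut at about 60% in these data, passing the limit was not always enough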
S1P3 antag-1: S1P3 receptor antagonists, primary screen, cell-based; CHO S1P3 NFAT-BLA reporter, FRET fluorescence, antagonist mode; inhibition, % at 4.98 µM; 170,000 compounds, 0.27% hits;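 active = inhibition above the plate cutoff, the mean inhibition of test wells on that plate plus 3 SD, cut at about 28% in these data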;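 note: cells challenged with S1P at its EC80 of 0.8 µM; blue over green emission ratio from cleaved BLA substrate after 4 h stimulation; 0% = S1P-stimulated wells and 100% = unstimulated DMSO-only wells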
S1P4 antagonist: S1P4 receptor antagonists, primary screen, cell-based; Sphingosine 1-phosphate receptor 4 (Homo sapiens), O95977; S1P4-expressing cells, antagonist mode, reporter read-out; inhibition, % at 4.98 µM; 220,000 compounds, 0.26% hits; in the data active = inhibition above about 29%;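 note: 0% = wells stimulated with agonist and 100% = vehicle wells without agonist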
Target sequence (O95977 whole entry, looked up): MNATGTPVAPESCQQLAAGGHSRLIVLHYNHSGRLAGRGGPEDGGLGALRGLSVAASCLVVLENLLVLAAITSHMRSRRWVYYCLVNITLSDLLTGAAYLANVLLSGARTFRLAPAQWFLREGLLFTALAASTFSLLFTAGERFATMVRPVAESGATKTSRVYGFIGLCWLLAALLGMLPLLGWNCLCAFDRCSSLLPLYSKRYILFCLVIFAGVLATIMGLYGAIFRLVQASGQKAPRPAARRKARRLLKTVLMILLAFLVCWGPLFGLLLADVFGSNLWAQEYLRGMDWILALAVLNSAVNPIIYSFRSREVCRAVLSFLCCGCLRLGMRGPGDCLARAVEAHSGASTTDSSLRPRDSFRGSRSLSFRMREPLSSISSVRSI
Hsp70 act: Hsp70 transcriptional activators, primary screen, cell-based, HeLa, Hsp70 promoter luciferase, luminescence, 10 µM; HeLa Hsp70 promoter luciferase reporter; scaled: vehicle 0, proteasome-inhibitor control 100%; activation, % at 10 µM; 200,000 compounds, 0.04% hits;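 active = activation above the mean across all tested compounds plus 3 SD, cutoff set per campaign, cut at about 5.5% in these data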;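 note: 100% = MG132 at 30 µM as the positive control and 0% = DMSO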
Insulin prom up: insulin promoter activators in MIN6 cells, imaging, high-content screening, mouse beta cells; MIN6 insulin promoter-GFP reporter; stronger effect = higher value; z-score at 5 µM; 190,000 compounds, 0.3% hits; AID 1625, 2009;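 active = z-score above 3 at 5 µM with at least 500 cells counted in the well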
S1P4 ag: S1P4 receptor agonists, primary screen, cell-based; activation, % at 4.98 µM; Sphingosine 1-phosphate receptor 4 (Homo sapiens), O95977; S1P4-expressing cell line, agonist reporter assay; 220,000 compounds, 0.35% hits; AID 1509, 2009; in the data active = activation above about 11%;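 note: 0% = DMSO vehicle and 100% = reference agonist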
S1P3 antag-2: S1P3 receptor antagonists, retest, confirmation, cell-based; 240 compounds, 30% hits; AID 1429, 2008; shares compounds with S1P3 antag-1; CHO S1P3 NFAT-BLA reporter, FRET, antagonist mode; inhibition, % at 4.98 µM;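 active = inhibition above the hit threshold that was computed for the earlier primary screen, cut at about 30% in these data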;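 note: 0% = S1P-stimulated wells and 100% = unstimulated DMSO-only wells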
Starred values were filed as active, the others as inactive; . = no result given.

SMILES | INS promoter inh | S1P3 antag-1 | S1P4 antagonist | Hsp70 act | Insulin prom up | S1P4 ag | S1P3 antag-2
CC(=O)c1c(O)c2ccccc2n(C)c1=O | . | 6 | -4 | 0 | -0.27 | 2 | .
C=CCNC(=O)/C(=C/c1cccc([N+](=O)[O-])c1)NC(=O)c1ccccc1 | -50 | -8 | -6 | 0 | 0.91 | 1 | .
CCCCSc1nnc(CSc2ncccn2)n1C | 50 | 29* | -9 | 0 | 0.28 | 1 | -5
CCOC(=O)c1nc(C)sc1-c1ccnn1S(=O)(=O)c1ccc(C)cc1 | . | 11 | 3 | . | 0.34 | 1 | .
O=C(COC(=O)c1cnc(Cl)c(Cl)c1)NCCC1=CCCCC1 | . | 33* | -9 | 0 | -0.08 | 1 | -17
CCN(CC)c1ccc2cc(-c3nnc(-c4ccncc4)o3)c(=O)oc2c1 | 48 | . | -1 | 0 | 4.4* | 0 | .
CN(C)N=Nc1nc2c(c(=O)n(C)c(=O)n2C)n1CC1CO1 (stereo not given) | . | -12 | 2 | . | -0.53 | 1 | .
COc1ccccc1C(=O)NNC(=O)c1nn(Cc2ccccc2)c(=O)c2ccccc12 | 80* | -16 | -7 | 0 | -1 | 0 | .
CCCC(=O)Nc1ccc(Nc2ccccc2)cc1 | 50 | 101* | -3 | 0 | 0.11 | 1 | -7
O=C(c1cc(C(=O)N2CCOCC2)c2nc3ccccc3n2c1)c1cc(Cl)cc(Cl)c1O | . | 31* | -42 | . | -0.01 | -1 | -18
CCN(CC)S(=O)(=O)c1cccc(C(=O)NC(C)C(c2cccs2)N2CCCC2)c1 (stereo not given) | . | 29* | -10 | 0 | -0.66 | -1 | -7
CCCCNC(=O)COC(=O)c1ccc(C)c(NC(=O)c2ccco2)c1 | 67 | -8 | 12 | 0 | -0.97 | -1 | .
Cc1cc(S(=O)(=O)NCc2cccs2)ccc1-n1cnnn1 | . | 30* | -17 | 0 | -0.14 | 9 | -5
Cc1ccc(CNC(=O)Cc2ccc(-n3cccc3)cc2)cc1 | 13 | -3 | 5 | 0 | -0.29 | 0 | .
C=CCc1c(C)[nH]c(=O)[nH]c1=O | 78* | -3 | -6 | 0 | -0.33 | 0 | .
C=CCNCC(=O)N1N=C(c2ccc3ccccc3c2)CC1c1ccc(OC)cc1 (stereo not given) | 25 | 31* | 1 | 0 | 0.23 | 0 | 2
Cc1[nH]c2ccccc2c1C(=O)C(=O)NCC1CCCO1 (stereo not given) | . | 53* | 6 | 0 | -0.54 | 1 | -12
CC(C)Nc1nc(NC(C)C)nc(N(C)C(N)=O)n1 | 73* | 8 | 2 | 0 | 0.15 | 0 | .
O=c1c(N2CCOCC2)c(N2CCOCC2)c1=O | . | -8 | 0 | . | 3* | 1 | .
O=C(/C=C/c1cccc(OCc2ccccc2)c1)c1cccnc1 | . | 4 | 6 | 0 | -0.24 | 1 | .
Cc1cccc(N(Cc2cc3ccccc3[nH]c2=O)C(=O)c2cccs2)c1 | . | 11 | -12 | . | 0.14 | 2 | .
COc1ccc(S(=O)(=O)N2CCN(C)CC2)cc1C | . | 56* | -15 | 0 | -1.2 | -3 | .
COc1c(F)c(F)c(C(=O)Nc2ccc(-c3nc4ccccc4[nH]3)cc2)c(F)c1F | . | 28* | -10 | 0 | 0.02 | 0 | 19
COc1ccc(C(=O)Nc2cccc(C(=O)NCc3ccco3)c2)cc1 | 67* | 18 | -16 | 0 | . | -1 | .
C/C(=N/Nc1ccc([N+](=O)[O-])cc1)c1ccc(C)cc1C | -76 | 33* | 0 | 0 | -0.09 | 3 | 22
SMILES | INS promoter inh | S1P3 antag-1 | S1P4 antagonist | Hsp70 act | Insulin prom up | S1P4 ag | S1P3 antag-2
CCCNC(=O)CN(CCc1ccccc1)S(C)(=O)=O | -93 | . | -3 | 0 | -0.4 | 0 | .
O=C(N/N=C/c1cn(-c2ccccc2)nc1-c1cc2ccccc2o1)c1c[nH]c2ccccc12 | . | 31* | 16 | 0 | -1.3 | -1 | 13
Fc1ccc(CNC(=S)Nc2cccc(Cl)c2)cc1 | 30 | 28* | -1 | 0 | 0.5 | -2 | 6
CN(C)CCNC(=O)c1ccc(Sc2ccc(Br)cc2)c([N+](=O)[O-])c1 | . | 5 | -9 | 0 | -0.09 | -2 | .
Cc1nn(-c2ccccc2)c(Cl)c1/C=N/NC(=O)c1ccc(CNc2ccccc2)o1 | 14 | 28* | -8 | 0 | -1.6 | -3 | 19
COc1ccc(C(=O)Nc2cccc(NC(C)=O)c2)cc1OC | 50 | -15 | 5 | 0 | 0.46 | 1 | .
Cc1ccc(S(=O)(=O)Oc2ccccc2/C=N/N=C(N)N)cc1 | . | 36* | -7 | 0 | -1.3 | -1 | -7
C/C(=N\Nc1ccc([N+](=O)[O-])cc1)c1cc2ccccc2o1 | -347 | 54* | 15 | 0 | . | 0 | 55*
c1ccc(CSc2ncnc3c2cnn3-c2ccccc2)cc1 | 19 | -12 | -12 | 0 | -0.7 | 0 | .
COc1ccccc1/C=C/C(=O)N1CCC(c2ccccc2)C1 (stereo not given) | -3 | -3 | -26 | 0 | 0.12 | -2 | .
COc1ccc(NC(=O)NCc2ccco2)cc1OC | 5 | -11 | -6 | 0 | 0.09 | 2 | .
COc1ccc(OC)c(-n2c(=S)[nH]c3c(sc(=S)n3-c3ccccc3C)c2=O)c1 | 39 | 9 | -6 | 0 | 1 | -1 | .
Cc1nnc2ccc(Oc3ccc(-c4ccccc4)cc3)nn12 | . | -18 | -10 | 1 | -1.4 | 1 | .
O=C(Nc1nnc(COc2ccc(Cl)cc2)s1)c1cccs1 | 80* | 13 | -6 | 0 | -0.66 | 2 | .
Cc1ccccc1C(=O)N1CCN(c2ccc(NC(=O)c3ccc4c(c3)OCO4)cc2)CC1 | -20 | 30* | -4 | 0 | -2.4 | 1 | 36*
CC(C)c1ccc(/C=C/C(=O)NCCC2=CCCCC2)cc1 | 27 | 30* | -23 | 0 | 0.21 | -1 | -10
CCOc1ccc(NC(=O)c2ccccn2)cc1 | -43 | -7 | -16 | -1 | -0.48 | 1 | .
O=C(O)c1ccc(N/N=C2/CCCc3ccccc32)cc1 | . | -7 | 11 | . | 0 | -1 | .
O=c1c2ccccc2nnn1CSc1nnc2ccccn12 | . | 21 | -17 | 0 | -0.9 | 0 | .
c1cncc(C2Nc3ccccc3-c3nc4ccccc4n32)c1 (stereo not given) | 32 | . | -18 | 0 | -1.4 | 3 | .
O=C(CSc1ccccc1)N/N=C/c1ccccc1O | 0 | 11 | 7 | 0 | -0.04 | 0 | .
Cn1c(-c2c(N)n(-c3ccccc3)c3nc4ccccc4nc23)nc2ccccc21 | 3 | 68* | 20 | 0 | 0.08 | 1 | 45*

High-throughput results as filed in PubChem.
